Data on 18 compounds can be found in PubChem BioAssay (NCI).

Common to all, as to experiment: NCI-60 one-dose screen, 48 h (100 = growth as untreated, 0 = no growth, -100 = all killed)
Settings in all cases: 10 µM

Assay [1] concerns SR leukemia.
Assay [2] concerns RPMI-8226 leukemia.
Assay [3] has as its system OVCAR-8 ovarian.
In assay [4] the test system is OVCAR-4 ovarian.
The test system of assay [5] is SK-OV-3 ovarian.
In assay [6] the test system is IGROV1 ovarian.
For assay [7], the system named is OVCAR-3 ovarian.
Assay [8] deals with HS 578T breast.
Assay [9] relates to NCI/ADR-RES ovarian.
Assay [10] relates to T-47D breast.
For assay [11], the system named is BT-549 breast.
In assay [12] the test system is MDA-MB-435 melanoma.
The test system of assay [13] is SW-620 colon.
The test system of assay [14] is MCF7 breast.
Assay [15] relates to HCT-116 colon.
Assay [16] has as its system HCC-2998 colon.
Assay [17] relates to KM12 colon.
For assay [18], the system named is OVCAR-5 ovarian.

Molecules are shown by their SMILES. This is part of a sample that, as a whole, favours compounds with a hit. Of some 83,000 tested, about 20% had one in any assay.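 Note: values are percent growth. 100 is the growth of untreated cells, values between 100 and 0 indicate rising inhibition; between -100 and 0 indicates cell death.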 Values without a mark were called inactive. Active and inactive are the calls of the source. How the source made its calls: active means growth percent below 10; inactive means the rest.

In the case of `COC(=O)c1ccc(Cn2ccc(=O)[nH]c2=O)cc1`, the growth is 94.1% in [1]; 106% in [2]; 115% in [3]; 109% in [4]; 116% in assay [5]; 114% in [6]. Moreover, the growth was 130% in [7]; 121% in [8]; 110% in [9]; 107% in assay [10]; 113% in [11]; 105% in [12]. Besides, the growth in [13] is 110%; in assay [14] it was 99.2%; in assay [15], 104%; in assay [16], 106%; in assay [17] it was 103%.
In the case of `CC(C)OCc1cc(CN2CCN(c3cccc(Cl)c3)CC2)c(O)c2ncccc12`, the growth in assay [1] was -30.6% (active); in assay [2], -25% (active); in [3], -15.2% (active); in [4] it was 15.7%; in assay [5], 13.7%; in [6], 8.86% (active). Further, the growth in [7] is 2.88% (active); in [8], -0.795% (active); in assay [9], -27.3% (active); in assay [10], 3.25% (active); in [11] it was -46% (active); in [13] it was -3.23% (active). Also, the growth was 4.89% (active) in assay [14], -55.5% (active) in assay [15], -21.6% (active) in assay [16] and -23% (active) in assay [17].
On to `CCN(CC)CC(O)Cc1ccc(OC)cc1` (stereo not drawn), for which the growth was 104% in assay [1]; 108% in assay [2]; 110% in [3]; 113% in [4]; 114% in [5]; 122% in assay [6]. For the same compound, the growth was 125% in [7]; 107% in assay [8]; 113% in assay [9]; 104% in assay [10]; 121% in assay [11]; 114% in [13]. In addition, the growth in assay [14] was 111%; in [15], 111%; in [16], 111%; in assay [17], 116%.
As for `O=[N+]([O-])c1ccc2c(c1)Cc1cc(I)ccc1-2`, the growth in [1] is 92.4%; in assay [2], 98.4%; in assay [3], 118%; in assay [4], 117%; in assay [5], 123%; in assay [6] it was 104%. Moreover, the growth was 110% in assay [7]; 101% in assay [8]; 104% in assay [9]; 105% in [10]; 94.2% in assay [11]; 98.1% in [12]. Moreover, the growth in [14] was 85%; in assay [15], 96.2%; in [16] it was 103%; in assay [17], 105%.
`CCCCCN(CCCCC)C(C)C(O)c1ccc2cc(Cl)c3ccccc3c2c1` (stereo not drawn): the growth is 84.7% in [1]; 84.1% in [2]; 99.9% in assay [3]; 105% in assay [4]; 88.8% in assay [5]; 98.3% in assay [6]. Further, the growth in assay [7] is 97.4%; in assay [8], 89.4%; in assay [9], 98.9%; in assay [10] it was 83.8%; in assay [11] it was 110%; in assay [12], 103%. Also, the growth was 80% in assay [13]; 90.6% in assay [14]; 65.7% in [15]; 97.6% in assay [16]; 103% in assay [17].
With `CS(=O)(=O)Nc1ccc([N+](=O)[O-])cc1Oc1ccccc1`, the growth is 87% in assay [1]; 83.2% in assay [2]; 92.1% in [3]; 97% in assay [4]; 97.3% in assay [5]; 106% in [6]. In addition, the growth is 95.4% in [7]; 98.2% in assay [8]; 96.8% in assay [9]; 84% in assay [10]; 109% in assay [11]; 101% in assay [12]. The growth in [13] was 104%; in assay [14] it was 102%; in assay [15] it was 100%; in assay [16], 93%; in assay [17], 94.5%.
For the compound `Clc1cc(Cl)c(Cl)c(-c2nc(-c3cccnc3)cs2)c1`, the growth was 9.83% (active) in assay [1]; 40% in assay [2]; 78.8% in assay [3]; 68.7% in [4]; 102% in [5]; 49.6% in [6]. For the same compound, the growth in assay [7] was 71.7%; in assay [8] it was 98.9%; in assay [9], 85.1%; in [10], -7.29% (active); in [11] it was 98.3%; in assay [12], 4.27% (active). Also, the growth is 46.2% in assay [13], 63.6% in [14], 40.2% in [15] and 103% in [17].
Take `Cc1ccc(-c2cc(C(=O)Nc3ccc(S(=O)(=O)N4CCCCC4)cc3)[nH]n2)c(O)c1`: the growth in assay [1] is 14.9%; in [2] it was 43.3%; in [3] it was 58.7%; in assay [4], 38.5%; in assay [5], 94.1%; in assay [6], 68.8%. For the same compound, the growth in [7] was 55.3%; in [8], 79.4%; in assay [9], 59.9%; in assay [10], 33.8%; in [11], 67.4%; in assay [12], 61.3%. The growth is 46.8% in [14], 43.5% in [15], 68.8% in assay [16] and 45.1% in assay [17].
As for `CCCCNC(=O)Oc1ccc(/C(=C(\C)c2ccc(OC)cc2)c2ccc(OCCN3CCCCC3)cc2)cc1`, the growth in assay [1] was -22.9% (active); in assay [2], 29%; in [18] it was 74.9%; in assay [4] it was 64.8%; in assay [5], 66.7%; in assay [6], 64.7%. Further, the growth in assay [7] was 73.6%; in assay [8] it was 48.5%; in assay [9], 68.2%; in [10], 32.4%; in assay [11], 52%; in assay [12], 59.8%. The growth in assay [13] is 40.5%; in assay [14], 24.2%; in [15], 29.4%; in [16] it was 72.8%; in assay [17] it was 45.4%.
Turning to `Cc1ccc(NS(=O)(=O)c2ccccc2)c(NS(=O)(=O)c2ccccc2)c1`, the growth in assay [1] was 117%; in assay [2], 93.4%; in assay [3], 105%; in [4], 97%; in assay [5], 102%; in [6] it was 107%. The growth in assay [7] was 98%; in assay [8] it was 91.1%; in assay [9] it was 94.7%; in [10], 101%; in assay [11], 104%; in assay [12], 106%. Further, the growth in assay [13] is 95.1%; in assay [14], 104%; in assay [15], 93.7%; in assay [16] it was 106%; in [17], 103%.
As to `CN(C)CCCN1c2ccccc2Sc2ccc(C(F)(F)F)cc21`, the growth in assay [1] was -42.3% (active); in assay [2], 22.5%; in [3], 44.4%; in assay [4] it was 44.4%; in [5], 20.2%; in assay [7], 8.18% (active). For the same compound, the growth in assay [8] was 27%; in [9], 10.4%; in assay [10], 5.93% (active); in assay [11] it was 25.7%; in assay [12], -39.3% (active); in [13] it was 9.61% (active). The growth in assay [14] is -39.7% (active); in assay [15] it was 1.99% (active); in assay [16] it was -65.9% (active); in assay [17], 0.137% (active).
With `O=C1/C(=C/c2ccc(O)cc2)Oc2ccc(Cl)cc21`, the growth was 109% in assay [1]; 119% in assay [2]; 79.4% in assay [3]; 120% in assay [4]; 111% in assay [5]; -27.4% (active) in assay [6]. For the same compound, the growth is 92.9% in assay [7]; 87.1% in assay [8]; 87.3% in assay [9]; 72.2% in assay [10]; 63.1% in [11]; 82.5% in [12]. Also, the growth is 103% in assay [13]; 43.2% in assay [14]; 65.7% in assay [15]; 101% in assay [16]; 101% in assay [17].
Take `N#CCC1CCCC1`: the growth was 81.6% in assay [1]; 97.2% in [2]; 98.9% in assay [3]; 95.7% in assay [4]; 104% in assay [5]; 121% in assay [7]. Further, the growth in assay [8] was 106%; in assay [9], 101%; in [10] it was 101%; in assay [11] it was 112%; in assay [12], 91.2%; in assay [13] it was 104%. Also, the growth was 92.8% in assay [14], 99.8% in assay [15], 104% in assay [16] and 110% in assay [17].
For `Cn1c([N+](=O)[O-])cnc1/C=C1\Oc2ccc(Br)cc2C1=O`, the growth in assay [1] was 6.49% (active); in assay [2], 6.2% (active); in [3] it was -11.3% (active); in [4], 3.03% (active); in [5], -7.97% (active); in assay [6], -21.6% (active). Also, the growth in assay [7] is -37.3% (active); in [8], -17.8% (active); in assay [9] it was 6.72% (active); in assay [10], 65.9%; in [11] it was -41% (active); in [12] it was -65.8% (active). The growth in assay [13] is -65.3% (active); in [14], 3.52% (active); in [15], -27.1% (active); in assay [16], -51.7% (active); in assay [17], -45.8% (active).
Regarding `CCOc1ccc2c(c1)CC[C@@H]1[C@@H]2CC[C@]2(C)[C@@H](O)[C@@H](O)C[C@@H]12`, the growth in assay [1] was 88.5%; in assay [2] it was 92.9%; in assay [3], 95.1%; in [4] it was 90.2%; in assay [5], 113%; in assay [6], 106%. Moreover, the growth in assay [7] was 118%; in assay [8], 113%; in assay [9] it was 107%; in [10], 93.8%; in assay [11], 119%; in assay [12] it was 90.2%. Also, the growth was 95.9% in assay [13]; 111% in assay [14]; 104% in assay [15]; 108% in assay [16]; 106% in assay [17].
As for `N#Cc1ncc(-c2cc(F)ccc2F)c(NC2CCCCCC2)n1`, the growth was 81.6% in [1]; 57.8% in assay [2]; 88.4% in assay [3]; 80.3% in assay [4]; 91.6% in assay [5]; 86% in [6]. In addition, the growth is 103% in assay [7]; 58.2% in assay [8]; 91.2% in assay [9]; 69.5% in assay [10]; 76.2% in assay [11]; 93.6% in assay [12]. Further, the growth in assay [13] was 96.1%; in [14], 82.3%; in assay [15], 85.6%; in assay [16], 82.3%; in assay [17], 36.4%.
As to `CNC(=O)c1cc(Oc2ccc(NC(=O)Nc3ccc(Cl)c(OC4CCCCC4)c3)c(F)c2)ccn1`, the growth in [1] was 42.2%; in assay [2], 19.9%; in [3], 40.7%; in [4] it was 28.6%; in [5] it was 72.8%; in assay [6], 62.9%. In addition, the growth is 33.8% in assay [7]; 66% in assay [8]; 47.6% in assay [9]; 5.13% (active) in assay [10]; 72.6% in [11]; 45.3% in assay [12]. Also, the growth in [13] is 62.9%; in assay [14], 27.8%; in [15], 11.9%; in [16], 82.6%; in assay [17], 26.2%.
For `COc1c(-c2c3sc(=O)[nH]c3nc3c2c(=O)[nH]n3C(C)C)cc2c(c1OC)OCO2`, the growth in assay [1] is 84.9%; in assay [2], 93.2%; in [3], 98.8%; in assay [4], 107%; in [5] it was 99.5%; in [7], 113%. For the same compound, the growth was 99.2% in assay [8]; 99.8% in assay [9]; 98.6% in [10]; 84.6% in assay [11]; 90.9% in assay [12]; 108% in assay [13]. In addition, the growth in assay [14] is 106%; in assay [15], 101%; in [16], 107%; in assay [17], 101%.
